Legend:
Test in all cases: DAPPL (digital affinity profiling via proximity ligation, sequencing); 10 mM Tris-HCl pH 7.5, 50 mM NaCl, 1 mM DTT, 4% glycerol, room temperature, 30 min; GST-TFs on glutathione beads, 16-mer random dsDNA library, 0.1% formaldehyde crosslink after washing; high values mean tight binding
Conditions in all cases: protein: recombinant; tags: N-terminal GST; dsDNA, one strand shown
[1] = target: T1, FLI1 (Homo sapiens, UniProt Q01543 1-452)
T1 sequence: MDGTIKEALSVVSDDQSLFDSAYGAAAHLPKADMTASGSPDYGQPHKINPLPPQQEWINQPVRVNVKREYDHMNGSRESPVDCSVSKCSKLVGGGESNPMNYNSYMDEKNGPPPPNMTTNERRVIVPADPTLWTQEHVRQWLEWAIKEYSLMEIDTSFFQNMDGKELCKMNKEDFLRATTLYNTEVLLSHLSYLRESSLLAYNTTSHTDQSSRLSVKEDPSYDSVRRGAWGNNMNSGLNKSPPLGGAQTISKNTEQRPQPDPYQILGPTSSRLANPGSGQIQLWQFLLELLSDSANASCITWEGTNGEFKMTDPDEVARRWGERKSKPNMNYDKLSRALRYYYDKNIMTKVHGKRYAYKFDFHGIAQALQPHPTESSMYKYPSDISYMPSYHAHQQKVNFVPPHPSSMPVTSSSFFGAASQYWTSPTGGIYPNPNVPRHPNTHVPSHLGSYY
Summary of the method: (§1)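 Yeast served to express human transcription factors as GST fusions, which were then captured on glutathione beads and labelled with DNA barcodes. Pooled with a tag-only sample, they were incubated with 200 nmole of a 16-mer random double-stranded DNA library for 30 min at room temperature in Tris/NaCl/DTT/glycerol buffer, washed, crosslinked with 0.1% formaldehyde, ligated by proximity, amplified by PCR and sequenced. Dividing each hexamer's read frequency for a factor by its frequency for the tag-only sample gives the binding signal.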

[2] = target: T2, ELK1 (Homo sapiens, UniProt P19419 1-428)
T2 sequence: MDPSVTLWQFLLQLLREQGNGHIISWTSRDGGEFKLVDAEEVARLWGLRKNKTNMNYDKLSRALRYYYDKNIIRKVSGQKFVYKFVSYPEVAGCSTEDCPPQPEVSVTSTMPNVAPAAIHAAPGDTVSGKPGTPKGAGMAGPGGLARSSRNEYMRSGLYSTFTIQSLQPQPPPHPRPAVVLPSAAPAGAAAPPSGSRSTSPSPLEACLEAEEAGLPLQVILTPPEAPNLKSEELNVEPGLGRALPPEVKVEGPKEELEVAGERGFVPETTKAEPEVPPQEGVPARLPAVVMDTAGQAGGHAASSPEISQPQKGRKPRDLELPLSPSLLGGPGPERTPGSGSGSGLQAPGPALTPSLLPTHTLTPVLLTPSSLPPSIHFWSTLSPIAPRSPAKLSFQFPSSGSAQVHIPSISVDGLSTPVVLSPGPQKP
Summary of the method: as §1

[3] = target: T3, GABPA (Homo sapiens, UniProt Q06546 1-454)
T3 sequence: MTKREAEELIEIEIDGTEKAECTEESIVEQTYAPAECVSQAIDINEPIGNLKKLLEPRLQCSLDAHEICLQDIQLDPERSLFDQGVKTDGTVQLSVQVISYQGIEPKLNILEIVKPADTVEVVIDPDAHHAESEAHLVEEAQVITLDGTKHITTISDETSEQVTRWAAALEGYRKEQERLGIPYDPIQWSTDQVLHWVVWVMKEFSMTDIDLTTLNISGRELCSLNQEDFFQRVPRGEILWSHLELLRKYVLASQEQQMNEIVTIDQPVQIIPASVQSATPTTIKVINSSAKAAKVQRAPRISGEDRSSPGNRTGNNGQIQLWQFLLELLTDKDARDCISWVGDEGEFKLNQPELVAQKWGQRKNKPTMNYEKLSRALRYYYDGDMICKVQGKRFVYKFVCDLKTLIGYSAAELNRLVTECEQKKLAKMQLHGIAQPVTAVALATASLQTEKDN
Summary of the method: as §1

[4] = target: T4, ERG (Homo sapiens, UniProt P11308 1-479)
T4 sequence: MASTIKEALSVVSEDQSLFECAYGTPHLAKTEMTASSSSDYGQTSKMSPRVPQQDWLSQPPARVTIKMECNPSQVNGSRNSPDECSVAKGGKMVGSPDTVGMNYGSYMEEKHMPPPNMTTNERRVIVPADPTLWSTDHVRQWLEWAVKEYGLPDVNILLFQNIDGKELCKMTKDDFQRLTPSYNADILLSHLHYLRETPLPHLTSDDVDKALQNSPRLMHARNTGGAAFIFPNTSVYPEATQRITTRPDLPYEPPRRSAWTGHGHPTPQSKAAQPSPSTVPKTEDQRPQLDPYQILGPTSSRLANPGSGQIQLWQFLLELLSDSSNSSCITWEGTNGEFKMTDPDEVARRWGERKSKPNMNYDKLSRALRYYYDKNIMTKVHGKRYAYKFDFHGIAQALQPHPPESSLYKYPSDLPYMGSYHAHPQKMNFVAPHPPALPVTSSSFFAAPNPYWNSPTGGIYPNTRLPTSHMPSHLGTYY
Summary of the method: as §1

[5] = target: ELF1 (Homo sapiens, UniProt P32519 1-619)
ELF1, sequence (P32519 whole entry): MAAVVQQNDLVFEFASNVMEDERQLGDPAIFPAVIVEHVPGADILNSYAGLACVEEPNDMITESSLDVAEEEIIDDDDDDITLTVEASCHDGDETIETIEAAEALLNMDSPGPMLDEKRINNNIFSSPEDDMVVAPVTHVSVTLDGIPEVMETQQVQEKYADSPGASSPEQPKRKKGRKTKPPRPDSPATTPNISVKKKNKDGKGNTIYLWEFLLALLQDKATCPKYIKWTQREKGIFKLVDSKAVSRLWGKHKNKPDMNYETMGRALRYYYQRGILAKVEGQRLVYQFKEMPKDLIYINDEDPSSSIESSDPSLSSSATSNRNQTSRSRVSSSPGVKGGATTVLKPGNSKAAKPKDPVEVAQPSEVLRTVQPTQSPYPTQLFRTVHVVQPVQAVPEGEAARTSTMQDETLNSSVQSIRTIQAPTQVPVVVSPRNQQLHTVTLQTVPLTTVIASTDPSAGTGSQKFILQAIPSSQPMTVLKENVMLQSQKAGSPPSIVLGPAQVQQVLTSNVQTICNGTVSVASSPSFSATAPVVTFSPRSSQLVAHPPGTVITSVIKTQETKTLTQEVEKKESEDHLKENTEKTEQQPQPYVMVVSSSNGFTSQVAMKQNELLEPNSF
Summary of the method: as §1

[6] = target: T5, EHF (Homo sapiens, UniProt Q9NZC4 1-300)
T5 sequence: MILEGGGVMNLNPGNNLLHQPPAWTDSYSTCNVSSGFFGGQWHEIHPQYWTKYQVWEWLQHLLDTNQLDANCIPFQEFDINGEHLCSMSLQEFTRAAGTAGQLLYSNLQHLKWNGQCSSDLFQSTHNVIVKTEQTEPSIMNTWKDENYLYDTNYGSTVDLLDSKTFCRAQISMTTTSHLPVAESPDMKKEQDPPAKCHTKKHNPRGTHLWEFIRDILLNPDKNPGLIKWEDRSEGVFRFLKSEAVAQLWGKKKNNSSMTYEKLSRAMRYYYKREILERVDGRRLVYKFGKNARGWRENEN
Summary of the method: as §1

[7] = target: SPI1 (Homo sapiens, UniProt P17947 1-270)
Summary of the method: as §1

[8] = target: SPIB (Homo sapiens, UniProt Q01892 1-262)
SPIB, sequence (Q01892 whole entry): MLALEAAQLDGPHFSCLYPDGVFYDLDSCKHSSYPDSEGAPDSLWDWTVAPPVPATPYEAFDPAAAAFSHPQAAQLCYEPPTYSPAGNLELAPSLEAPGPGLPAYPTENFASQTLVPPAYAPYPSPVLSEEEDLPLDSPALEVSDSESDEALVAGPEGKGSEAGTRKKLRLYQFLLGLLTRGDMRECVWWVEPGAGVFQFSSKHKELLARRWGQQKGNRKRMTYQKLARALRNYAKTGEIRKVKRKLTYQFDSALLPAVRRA
Summary of the method: as §1

[9] = target: T6, ELK3 (Homo sapiens, UniProt P41970 1-407)
T6 sequence: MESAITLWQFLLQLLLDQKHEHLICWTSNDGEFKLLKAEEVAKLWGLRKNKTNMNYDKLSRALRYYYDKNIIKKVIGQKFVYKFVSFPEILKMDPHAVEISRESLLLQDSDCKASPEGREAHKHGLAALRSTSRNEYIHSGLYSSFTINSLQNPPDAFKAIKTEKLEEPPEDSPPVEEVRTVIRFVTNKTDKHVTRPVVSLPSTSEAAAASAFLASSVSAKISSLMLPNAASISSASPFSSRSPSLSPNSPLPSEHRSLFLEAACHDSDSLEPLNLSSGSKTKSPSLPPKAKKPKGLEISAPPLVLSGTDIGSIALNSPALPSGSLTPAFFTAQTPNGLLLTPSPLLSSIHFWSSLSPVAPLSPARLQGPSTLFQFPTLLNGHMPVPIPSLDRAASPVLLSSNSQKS
Summary of the method: as §1

[10] = target: T7, FEV (Homo sapiens, UniProt Q99581 1-238)
T7 sequence: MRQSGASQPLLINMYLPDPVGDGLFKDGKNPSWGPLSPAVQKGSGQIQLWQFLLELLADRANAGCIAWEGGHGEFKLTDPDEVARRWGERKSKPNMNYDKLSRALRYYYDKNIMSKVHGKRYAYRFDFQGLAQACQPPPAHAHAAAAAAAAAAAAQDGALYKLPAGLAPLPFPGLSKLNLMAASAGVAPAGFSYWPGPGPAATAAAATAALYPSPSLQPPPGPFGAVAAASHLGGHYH
Summary of the method: as §1

[11] = target: ETV5 (Homo sapiens, UniProt P41161 1-510)
ETV5, sequence (P41161 whole entry): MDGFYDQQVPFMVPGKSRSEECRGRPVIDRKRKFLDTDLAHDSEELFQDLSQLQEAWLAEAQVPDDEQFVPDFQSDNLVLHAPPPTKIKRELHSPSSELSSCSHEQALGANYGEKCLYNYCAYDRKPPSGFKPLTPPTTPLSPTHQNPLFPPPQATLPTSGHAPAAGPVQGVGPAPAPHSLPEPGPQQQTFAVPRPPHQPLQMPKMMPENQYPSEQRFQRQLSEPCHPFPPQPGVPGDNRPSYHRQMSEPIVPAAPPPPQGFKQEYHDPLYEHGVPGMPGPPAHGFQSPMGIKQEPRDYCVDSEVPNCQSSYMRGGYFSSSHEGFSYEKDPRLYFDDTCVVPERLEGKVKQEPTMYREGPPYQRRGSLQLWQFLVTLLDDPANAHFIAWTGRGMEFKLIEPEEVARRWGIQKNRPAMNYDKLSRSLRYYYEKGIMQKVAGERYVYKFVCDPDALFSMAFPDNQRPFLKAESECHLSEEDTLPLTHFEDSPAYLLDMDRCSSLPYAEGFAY
Summary of the method: as §1

[12] = target: T8, SPIC (Homo sapiens, UniProt Q8N5J4 1-248)
T8 sequence: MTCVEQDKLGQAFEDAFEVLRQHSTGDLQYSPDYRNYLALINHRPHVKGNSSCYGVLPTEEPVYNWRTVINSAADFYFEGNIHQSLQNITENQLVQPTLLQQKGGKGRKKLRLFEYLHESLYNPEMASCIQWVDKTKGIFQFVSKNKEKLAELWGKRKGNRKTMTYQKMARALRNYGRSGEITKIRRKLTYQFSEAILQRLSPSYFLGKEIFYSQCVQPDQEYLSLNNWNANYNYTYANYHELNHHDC
Summary of the method: as §1

[13] = target: ELF4 (Homo sapiens, UniProt Q99607 1-663)
ELF4, sequence (Q99607 whole entry): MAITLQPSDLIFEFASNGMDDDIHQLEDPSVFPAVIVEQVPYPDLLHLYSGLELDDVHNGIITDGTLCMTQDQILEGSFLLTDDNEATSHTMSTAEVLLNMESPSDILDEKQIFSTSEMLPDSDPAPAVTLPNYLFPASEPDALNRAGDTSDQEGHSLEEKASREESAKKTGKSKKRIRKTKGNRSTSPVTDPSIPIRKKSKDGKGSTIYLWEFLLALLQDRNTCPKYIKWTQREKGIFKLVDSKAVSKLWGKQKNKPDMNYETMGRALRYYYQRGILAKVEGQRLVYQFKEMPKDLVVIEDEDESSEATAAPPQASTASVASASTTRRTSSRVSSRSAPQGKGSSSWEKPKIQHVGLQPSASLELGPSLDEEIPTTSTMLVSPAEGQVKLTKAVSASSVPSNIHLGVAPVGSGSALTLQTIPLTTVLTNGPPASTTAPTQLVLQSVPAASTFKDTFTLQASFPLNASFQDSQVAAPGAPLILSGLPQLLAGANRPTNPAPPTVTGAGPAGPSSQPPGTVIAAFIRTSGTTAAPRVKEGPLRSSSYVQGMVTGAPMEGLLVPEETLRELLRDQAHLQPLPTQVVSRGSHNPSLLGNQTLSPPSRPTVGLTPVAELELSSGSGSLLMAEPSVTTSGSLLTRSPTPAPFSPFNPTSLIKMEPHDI
Summary of the method: as §1

[14] = target: T9, ELK4 (Homo sapiens, UniProt P28324-2 1-405)
T9 sequence: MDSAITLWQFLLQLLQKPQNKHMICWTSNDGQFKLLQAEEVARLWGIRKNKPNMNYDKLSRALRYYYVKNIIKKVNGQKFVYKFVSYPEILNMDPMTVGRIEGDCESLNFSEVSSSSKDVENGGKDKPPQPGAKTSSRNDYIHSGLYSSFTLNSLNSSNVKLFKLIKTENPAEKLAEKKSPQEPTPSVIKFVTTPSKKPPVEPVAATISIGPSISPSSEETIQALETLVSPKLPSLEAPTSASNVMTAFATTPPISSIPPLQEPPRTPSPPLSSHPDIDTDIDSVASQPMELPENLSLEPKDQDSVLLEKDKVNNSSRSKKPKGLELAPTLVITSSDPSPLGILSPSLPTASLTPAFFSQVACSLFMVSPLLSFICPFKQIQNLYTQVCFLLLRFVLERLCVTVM
Summary of the method: as §1

[15] = target: T10, ETV2 (Homo sapiens, UniProt O00321 1-342)
T10 sequence: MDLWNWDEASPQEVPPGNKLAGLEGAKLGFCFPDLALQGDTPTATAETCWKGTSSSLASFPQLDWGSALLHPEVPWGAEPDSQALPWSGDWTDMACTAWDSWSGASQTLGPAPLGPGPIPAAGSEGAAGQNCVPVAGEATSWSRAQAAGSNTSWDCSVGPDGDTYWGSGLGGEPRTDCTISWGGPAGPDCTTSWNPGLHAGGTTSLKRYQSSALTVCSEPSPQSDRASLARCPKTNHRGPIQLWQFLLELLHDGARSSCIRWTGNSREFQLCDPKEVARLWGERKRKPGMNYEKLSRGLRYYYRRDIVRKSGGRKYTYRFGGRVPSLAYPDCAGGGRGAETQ
Summary of the method: as §1

[16] = target: T11, ELF3 (Homo sapiens, UniProt P78545 1-371)
T11 sequence: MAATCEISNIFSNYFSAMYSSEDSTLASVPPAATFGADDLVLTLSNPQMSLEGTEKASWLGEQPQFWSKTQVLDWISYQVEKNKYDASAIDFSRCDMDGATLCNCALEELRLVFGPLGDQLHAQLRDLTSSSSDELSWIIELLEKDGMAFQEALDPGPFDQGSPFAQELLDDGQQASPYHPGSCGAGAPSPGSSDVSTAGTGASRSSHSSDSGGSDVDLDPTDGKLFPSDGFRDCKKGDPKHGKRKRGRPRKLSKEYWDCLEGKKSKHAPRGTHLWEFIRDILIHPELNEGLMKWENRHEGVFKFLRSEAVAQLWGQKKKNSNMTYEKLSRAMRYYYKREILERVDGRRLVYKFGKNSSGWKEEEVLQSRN
Summary of the method: as §1

[17] = target: ETV1 (Homo sapiens, UniProt P50549 1-477)
ETV1, sequence (P50549 whole entry): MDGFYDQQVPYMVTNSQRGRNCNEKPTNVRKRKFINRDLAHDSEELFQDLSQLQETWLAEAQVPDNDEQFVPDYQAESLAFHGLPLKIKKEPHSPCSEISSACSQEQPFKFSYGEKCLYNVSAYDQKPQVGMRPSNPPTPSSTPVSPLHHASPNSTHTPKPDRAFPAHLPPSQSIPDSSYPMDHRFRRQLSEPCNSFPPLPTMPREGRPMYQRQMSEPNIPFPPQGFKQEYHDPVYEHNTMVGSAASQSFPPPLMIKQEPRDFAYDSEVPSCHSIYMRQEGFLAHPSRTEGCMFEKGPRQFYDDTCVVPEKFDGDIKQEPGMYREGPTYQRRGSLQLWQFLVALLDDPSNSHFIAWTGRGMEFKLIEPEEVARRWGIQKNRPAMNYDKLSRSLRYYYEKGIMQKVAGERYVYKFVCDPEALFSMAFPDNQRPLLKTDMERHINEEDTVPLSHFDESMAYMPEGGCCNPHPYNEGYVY
Summary of the method: as §1

Sequence | binding signal [1] | binding signal [2] | binding signal [3] | binding signal [4] | binding signal [5] | binding signal [6] | binding signal [7] | binding signal [8] | binding signal [9] | binding signal [10] | binding signal [11] | binding signal [12] | binding signal [13] | binding signal [14] | binding signal [15] | binding signal [16] | binding signal [17]
AACAGG | 1.2 fold enrichment (6-mer frequency, TF over GST control) | 1.16 fold enrichment (6-mer frequency, TF over GST control) | 1.13 fold enrichment (6-mer frequency, TF over GST control) | 1.23 fold enrichment (6-mer frequency, TF over GST control) | 1.08 fold enrichment (6-mer frequency, TF over GST control) | 1.18 fold enrichment (6-mer frequency, TF over GST control) | 1.43 fold enrichment (6-mer frequency, TF over GST control) | 1.16 fold enrichment (6-mer frequency, TF over GST control) | 1.11 fold enrichment (6-mer frequency, TF over GST control) | 1.16 fold enrichment (6-mer frequency, TF over GST control) | 1.27 fold enrichment (6-mer frequency, TF over GST control) | 1.15 fold enrichment (6-mer frequency, TF over GST control) | 1.08 fold enrichment (6-mer frequency, TF over GST control) | 1.09 fold enrichment (6-mer frequency, TF over GST control) | 1.03 fold enrichment (6-mer frequency, TF over GST control) | 1.15 fold enrichment (6-mer frequency, TF over GST control) | 1.18 fold enrichment (6-mer frequency, TF over GST control)
CTGGTC | 1.11 fold enrichment (6-mer frequency, TF over GST control) | 1.23 fold enrichment (6-mer frequency, TF over GST control) | 1.25 fold enrichment (6-mer frequency, TF over GST control) | 1.2 fold enrichment (6-mer frequency, TF over GST control) | 1.15 fold enrichment (6-mer frequency, TF over GST control) | 1.2 fold enrichment (6-mer frequency, TF over GST control) | 1.13 fold enrichment (6-mer frequency, TF over GST control) | 1.35 fold enrichment (6-mer frequency, TF over GST control) | 1.09 fold enrichment (6-mer frequency, TF over GST control) | 1.11 fold enrichment (6-mer frequency, TF over GST control) | 1.22 fold enrichment (6-mer frequency, TF over GST control) | 1.2 fold enrichment (6-mer frequency, TF over GST control) | 1.16 fold enrichment (6-mer frequency, TF over GST control) | 1.19 fold enrichment (6-mer frequency, TF over GST control) | 1.27 fold enrichment (6-mer frequency, TF over GST control) | 1.05 fold enrichment (6-mer frequency, TF over GST control) | 1.07 fold enrichment (6-mer frequency, TF over GST control)
GGATGC | 1.11 fold enrichment (6-mer frequency, TF over GST control) | 1.06 fold enrichment (6-mer frequency, TF over GST control) | 1.1 fold enrichment (6-mer frequency, TF over GST control) | 1.16 fold enrichment (6-mer frequency, TF over GST control) | 1 fold enrichment (6-mer frequency, TF over GST control) | 1.24 fold enrichment (6-mer frequency, TF over GST control) | 1.11 fold enrichment (6-mer frequency, TF over GST control) | 1.28 fold enrichment (6-mer frequency, TF over GST control) | 1.23 fold enrichment (6-mer frequency, TF over GST control) | 1.29 fold enrichment (6-mer frequency, TF over GST control) | 1.27 fold enrichment (6-mer frequency, TF over GST control) | 1.2 fold enrichment (6-mer frequency, TF over GST control) | 1.09 fold enrichment (6-mer frequency, TF over GST control) | 1.13 fold enrichment (6-mer frequency, TF over GST control) | 1.06 fold enrichment (6-mer frequency, TF over GST control) | 1.13 fold enrichment (6-mer frequency, TF over GST control) | 1.2 fold enrichment (6-mer frequency, TF over GST control)
